From PubChem BioAssay
Most compounds without a hit are left out; they make up all but 17% or so of the library.
TDP1 cell CPT – growth inhibition of DT40 Tdp1-/-;hTDP1 cells with camptothecin (screen for TDP1 inhibitors); chicken DT40 Tdp1-/-;hTDP1 cells + 20 nM CPT, ATP luminescence, 48 h; 12% of 420,000 active; AID 686979; Potency, µM (series often up to 46.2 µM), actives largely listed as inhibitors; note: nearly all actives have a fitted effect of over 55% in size
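Cell growth measured by CellTiter-Glo luminescence after a minimum 48 h, 37 C compound exposure with 20 nM CPT in Tdp1-knockout DT40 cells stably expressing hTDP1, seeded 400/well; qHTS titration format.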
TDP1 cell noCPT – qHTS for Inhibitors of human tyrosyl-DNA phosphodiesterase 1 (TDP1): qHTS in cells in absence of CPT | DT40 Tdp1-/- hTDP1 cells, no CPT, ATP luminescence, 48 h | Potency, µM (titrated, usually from 46.2 µM), hits mostly inhibitors | 15% of 420,000 active; note: nearly all actives have a fitted effect of over 55% in size
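DT40 Tdp1-/-;hTDP1 cells, no CPT (DMSO vehicle only), 400 cells/well; compounds pin-transferred; ≥48 hr, 37 °C; CellTiter-Glo 30 min RT dark, luminescence read.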
TDP1 inh – inhibitors of human tyrosyl-DNA phosphodiesterase TDP1 | Q9NUW8 | recombinant TDP1, AlphaScreen DNA substrate cleavage | Potency, µM (titrated, usually from 130 µM), most hits filed as inhibitors | 0.28% of 350,000 active | AID 485290; note: nearly all actives have a fitted effect of over 40% in size
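Tdp1 1 nM final; 15 min RT w/ cpd; substrate 15 nM, 5 min; beads 10 ug/ml, 10 min; AlphaScreen read. Neg ctrl: no enzyme.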
ClpP mod – qHTS Assay for Activators of ClpP; purified B. subtilis ClpP, FRET peptide cleavage, 20 min; ATP-dependent Clp protease proteolytic subunit (Bacillus subtilis (strain 168)), P80244; Potency, µM (titrated, usually from 57.5 µM); AID 651965, 2013; 1.9% of 340,000 active; active = well fitted falling curve with a large enough effect; inconclusive = small, poorly fitted or top-dose-only effect; inactive = no such curve, though single readings can be large or run the other way; note: the source files actives as falling curves though it sought activators and does not explain the sign; nearly all actives have a fitted effect of over 65% in size
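FRET quenching reversal measured ClpP activation: 10 microg/mL B. subtilis ClpP at pH 8 with the FRET-FV decapeptide, read at 430 nm after 320 nm excitation. The 20-min minus 0-min signal was scaled between DMSO/no-enzyme wells and ADEP (5.8 microM final).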
Each line names hits and unclear results; the compound was inactive in the other large screens. Unless noted, calls come from the whole dose curve; as a rule, active = well fitted curve in the direction sought with a large enough effect; inconclusive = small, poorly fitted or top-dose-only effect, or another doubt; inactive = no such curve, though single readings can be large; an effect the other way counts as inactive or inconclusive.

O=C1c2ccccc2C(=O)N1CCc1c(-c2ccccc2)[nH]c2ccccc12	TDP1 cell CPT inconclusive, TDP1 cell noCPT 15µM (no result: TDP1 inh)
Cc1ccccc1OC(=O)n1c(=S)oc2cc(Cl)ccc21	TDP1 cell CPT inconclusive, TDP1 cell noCPT inconclusive
Cc1ccc(N(CCC(=O)O)S(=O)(=O)c2ccccc2)cc1	none
CC(=O)c1ccc(Sc2ccccn2)c([N+](=O)[O-])c1	none
Cc1cc(/C=C(\C#N)C(=O)Nc2ccccc2)c(C)n1-c1ccc(C(=O)O)cc1	none
CO[C@@H]1COC(=O)[C@H](C)NC(=O)C/C=C\[C@@H](C)[C@H](OC)COC(=O)[C@H](C)NC(=O)C/C=C\[C@H]1C	none (no result: TDP1 cell CPT, TDP1 cell noCPT, ClpP mod)
CCCCCCn1c(NCC)nc2c1c(=O)n(C)c(=O)n2C	TDP1 cell CPT 6.5µM, TDP1 cell noCPT 2.6µM
O=C(c1ccc(OC2CCN(C/C=C/c3ccc(F)cc3)CC2)cc1)N1CCCC1	TDP1 cell CPT 25.9µM, TDP1 cell noCPT inconclusive
CCCn1c(SCc2nc(-c3ccccc3C)no2)nnc1-c1ccc(Cl)cc1	TDP1 cell CPT 13µM, TDP1 cell noCPT 16µM
CCc1ccccc1NC(=O)CN(C)C(=O)Cn1ncc(Cl)c(Cl)c1=O	TDP1 cell CPT 5.8µM, TDP1 cell noCPT 6.5µM
c1ccc2c(c1)sc[n+]2CCC1CCCCC1	TDP1 cell CPT 5µM, TDP1 cell noCPT 2.5µM (no result: TDP1 inh)
CC(Sc1nc(N)c2c3c(sc2n1)CSC(C)(C)C3)C(=O)Nc1ccccc1 (centres undefined)	TDP1 cell CPT 18µM, TDP1 cell noCPT 13µM
Cc1ccc2oc(-c3cccc(NC(=O)COc4ccc(Cl)cc4C)c3C)nc2c1	none (no result: TDP1 inh)
Cc1ccc(C(=O)OCC(=O)Nc2ccccc2Sc2ccccc2)cc1C	TDP1 cell CPT inconclusive, TDP1 cell noCPT inconclusive (no result: TDP1 inh)
CCC(C)Sc1ccc([C@@H]2[C@@H]3C(=O)N(C)C(=O)[C@@H]3[C@]3(C(=O)OC)CCCCN23)cc1 (some centres undefined)	TDP1 cell CPT 18.4µM, TDP1 cell noCPT inconclusive
COc1ccc(OC)c(/C=N/NC(=O)c2c(C)nc3ccc(C)cn23)c1	TDP1 cell CPT inconclusive, TDP1 cell noCPT inconclusive (no result: TDP1 inh)
CN1Cc2c(N3CCOCC3)nc(SCc3ccccc3)c(C#N)c2CC1(C)C	TDP1 cell CPT inconclusive, TDP1 cell noCPT inconclusive
Cc1ccc(-c2nnc(SCC(=O)N3CC(C)CC(C)C3)o2)cc1C (centres undefined)	TDP1 cell CPT 26µM, TDP1 cell noCPT 21µM
CCSS(=O)(=O)c1cccc2cccnc12	TDP1 cell CPT 15µM, TDP1 cell noCPT inconclusive (no result: ClpP mod)
CC(=O)CC1c2ccccc2C=C(c2ccsc2)N1c1ccc(-c2cccs2)cc1 (centres undefined)	TDP1 cell CPT 10µM, TDP1 cell noCPT 10µM (no result: TDP1 inh)
Cn1c(=O)c2c(-c3ccccc3Cl)n(-c3cc(Cl)ccc3O)cc2n(C)c1=O	TDP1 cell CPT 21µM, TDP1 cell noCPT inconclusive, ClpP mod inconclusive
O=C(CN1CCCc2ccccc21)N/N=C/c1ccc(O)cc1O	TDP1 cell CPT inconclusive, TDP1 cell noCPT 16µM
CCCNC(=O)c1cn(CC)c2cc(N3CCN(C(=O)c4ccco4)CC3)c(F)cc2c1=O	TDP1 cell CPT inconclusive, TDP1 cell noCPT 20.6µM
CC(NCCC1(C(C)C)CCOC(C)(C)C1)c1cccs1 (centres undefined)	TDP1 cell noCPT inconclusive
CCCn1c(SCc2nc(-c3cc(OC)ccc3OC)no2)nnc1-c1ccc(Cl)cc1	TDP1 cell CPT 13µM, TDP1 cell noCPT 15µM
O=C(NCc1ccc(Br)cc1)OC1CC2CC1[C@H]1CCCCN1C2=O (some centres undefined)	none (no result: TDP1 inh)
CCn1nc(C)c(CN2CCC(Oc3ccc(C(=O)N4CCCC4)cc3)CC2)c1C	none
CCCSc1ccc([C@H]2N[C@@](Cc3ccccc3)(C(=O)OC)[C@H]3C(=O)N(CC)C(=O)[C@@H]23)cc1	TDP1 cell CPT 18µM, TDP1 cell noCPT 18µM
CC(C)Cc1nc(SCC(=O)N2CCCC2)c2c(=O)n(C)c(=O)n(C)c2n1	none
Cc1c(NC(=O)OCCNC(=O)COc2c(Cl)cccc2Cl)sc(=S)n1C	none
O=C(c1cc(-c2ccc(Br)cc2)n[nH]1)N1CCN(S(=O)(=O)c2ccc(Br)s2)CC1	TDP1 cell CPT 20.6µM, TDP1 cell noCPT 23.1µM
CC(=O)CSc1ncnc2scc(-c3ccc(F)cc3)c12	none (no result: ClpP mod)
CCCN(CCC)CCNC(=O)c1cc(Sc2ccc(Cl)cc2)nc2ccccc12	TDP1 cell CPT 16µM, TDP1 cell noCPT 18µM
Cc1ccc(-c2cc(C(=O)NCCCN3CCOCC3)c3ccccc3n2)cc1	TDP1 cell noCPT inconclusive (no result: TDP1 inh)
CCCCN(C)C(=O)c1ccc2c(=O)n3nc(Nc4cc(C)ccc4C)sc3nc2c1	TDP1 cell CPT 13µM, TDP1 cell noCPT 12µM
COc1ccccc1C1NC(=O)c2n[nH]c(-c3cccs3)c21 (centres undefined)	TDP1 cell CPT inconclusive, TDP1 cell noCPT inconclusive
C=CCn1c(C)nnc1SCC(=O)Nc1nccs1	none
C[C@H](CO)N1C[C@H](C)[C@@H](CN(C)C(=O)NC2CCCCC2)Oc2c(NS(=O)(=O)c3cn(C)cn3)cccc2C1=O	none
CCCCCCCCN[C@@H](C)[C@H](O)c1ccc(SC(C)C)cc1	none (no result: TDP1 cell CPT, TDP1 cell noCPT, ClpP mod)
Cc1ccc(CN2CC(C(=O)NCCC3=CCCCC3)CC2=O)cc1 (centres undefined)	none
O=C(O)c1ccc(-n2c(/C=C/c3ccccc3)nc3ccccc3c2=O)cc1	TDP1 cell CPT inconclusive (no result: TDP1 inh)
c1cncc(-c2cn(C[C@H]3CC[C@H](Cn4cc(-c5cccnc5)nn4)O3)nn2)c1	none
COc1cccc(CN2CCNC(=O)C2CC(=O)NCCOc2cccnc2)c1 (centres undefined)	none (no result: ClpP mod)
O=C(c1cnn(-c2nccc(-c3ccccc3C(F)(F)F)n2)c1C1CC1)N1CCN(CCO)CC1	none (no result: TDP1 inh, ClpP mod)
